From PubChem BioAssay come the findings set out here.

Assay [1] can be described thus: HepG2 liver cancer cell viability effects, profiling panel, resazurin fluorescence, 24 h, PK04 Diversity Set (AID 1172). Further: test concentration not given here. The note with it: higher = more signal.
Assay [2] in a line: basal S. cerevisiae growth modulation, no modifier, primary screen, OD600, strain BY4716, 24 h, basal condition (AID 1173). The note with it: OD600, 24 h, higher = more signal, called active from +8 up or from −8 down.
A short description of assay [3]: MM1S myeloma cell viability, profiling panel, resazurin fluorescence, basal, 24 h, PK04 Diversity Set (AID 1174).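 Further: MM1S multiple myeloma cell line; test concentration not given here.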 The note with it: higher = more signal, called active from +8 up or from −8 down.
For assay [4], the target named is Dihydroorotate dehydrogenase (quinone), mitochondrial (Plasmodium falciparum (isolate 3D7)) (UniProt Q08210). Kind of assay: PfDHODH enzyme inhibitors, primary screen, biochemical, C-terminal His tag, absorbance 600 nm (AID 1175).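 Further: recombinant parasite enzyme with a five histidine tag at its C terminus; test concentration not given here.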 The settings on record: DCIP absorbance 600 nm, higher = more signal, called active from +8 up or from −8 down.
Sequence of Dihydroorotate dehydrogenase (quinone), mitochondrial (Plasmodium falciparum (isolate 3D7)) (Q08210 whole entry, looked up): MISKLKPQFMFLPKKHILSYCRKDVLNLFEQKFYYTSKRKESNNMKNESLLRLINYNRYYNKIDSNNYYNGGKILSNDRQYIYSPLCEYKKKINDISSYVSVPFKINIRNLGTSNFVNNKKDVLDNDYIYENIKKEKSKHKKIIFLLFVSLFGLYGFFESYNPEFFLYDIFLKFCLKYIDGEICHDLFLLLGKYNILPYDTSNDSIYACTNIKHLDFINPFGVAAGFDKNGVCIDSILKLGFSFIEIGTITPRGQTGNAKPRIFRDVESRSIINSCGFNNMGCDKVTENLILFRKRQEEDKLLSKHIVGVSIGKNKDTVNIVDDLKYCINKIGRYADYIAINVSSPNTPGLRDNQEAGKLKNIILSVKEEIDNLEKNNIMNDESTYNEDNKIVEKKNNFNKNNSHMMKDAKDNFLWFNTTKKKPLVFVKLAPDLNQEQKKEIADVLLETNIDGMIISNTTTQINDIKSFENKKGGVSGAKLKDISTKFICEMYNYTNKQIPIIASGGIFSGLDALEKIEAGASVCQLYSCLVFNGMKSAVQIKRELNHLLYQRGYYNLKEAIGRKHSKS
Assay [5] in a line: P. aeruginosa biofilm formation inhibitors, primary screen, strain PAO1, LB-PBS medium, absorbance 600 nm (AID 1176). Further: test concentration not given here. The settings on record: P. aeruginosa PAO1 growth/biofilm, A600, 12 h; higher = more signal.
Assay [6] is described as follows: S. cerevisiae RM11-1a growth modifiers, primary screen, strain RM11-1a, OD600, basal, 24 h (AID 1177).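 Further: cultures grown under basal conditions with no added stressor; test concentration not given here.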 The note with it: OD600, 24 h, higher = more signal, called active from +8 up or from −8 down.
The nature of assay [7]: E. coli acrAB mutant growth effects, primary screen, E. coli filamentation inducers, strain DRC39, OD650, 24 h (AID 1178).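 Further: growth measured as culture turbidity by optical density at 650 nm; test concentration not given here.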 The note with it: higher = more signal, called active from +8 up or from −8 down.
A short description of assay [8]: E. coli acrAB mutant growth effects, primary screen, E. coli filamentation inducers, strain DRC39, OD650, 48 h (AID 1179).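 Further: screen aims at cell division blockers that make cells filament.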 The note with it: E. coli DRC39 delta-acrAB growth, higher = more signal, called active from +8 up or from −8 down.
Assay [9] can be described thus: RPMI8226 myeloma cell viability, profiling panel, resazurin fluorescence, basal, 24 h, PK04 Diversity Set (AID 1180).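 Further: RPMI8826 multiple myeloma cell line at 5000 cells per well; test concentration not given here.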 The settings on record: higher = more signal.
Assay [10] concerns the target E3 ubiquitin-protein ligase XIAP (Homo sapiens) (UniProt P98170). The assay is described as follows: XIAP binders, primary screen, biophysical, small-molecule microarray, fluorescence 635 nm (AID 1181).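 Further: score merges 667 nm emission and signal to noise over triplicate slides.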 The settings on record: small-molecule microarray binding, higher = more signal.

Activity calls are given as the source filed them. Unless noted, how the calls were made is not given here.

Sequence of E3 ubiquitin-protein ligase XIAP (Homo sapiens) (P98170 whole entry, looked up): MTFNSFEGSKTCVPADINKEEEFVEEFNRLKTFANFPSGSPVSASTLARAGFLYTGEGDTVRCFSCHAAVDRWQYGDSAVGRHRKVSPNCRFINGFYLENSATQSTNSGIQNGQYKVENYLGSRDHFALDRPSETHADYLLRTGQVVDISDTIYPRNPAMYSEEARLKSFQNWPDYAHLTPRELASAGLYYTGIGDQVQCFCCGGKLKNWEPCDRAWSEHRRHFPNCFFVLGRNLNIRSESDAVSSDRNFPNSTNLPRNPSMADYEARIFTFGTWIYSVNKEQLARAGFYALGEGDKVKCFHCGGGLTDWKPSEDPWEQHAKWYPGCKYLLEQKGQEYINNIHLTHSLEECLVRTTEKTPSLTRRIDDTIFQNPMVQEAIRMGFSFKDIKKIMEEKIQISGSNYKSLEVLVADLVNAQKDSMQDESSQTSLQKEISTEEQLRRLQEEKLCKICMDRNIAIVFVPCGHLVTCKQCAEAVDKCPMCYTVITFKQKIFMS

Regarding `CCOC(=O)C=Cc1cc([N+](=O)[O-])ccc1O`, the z-score in assay [1] is -0.495; in assay [2], -4.86 (inactive); in assay [3], -0.912 (inactive); in assay [5] it was -0.501 (inactive); in assay [6], 0.11 (inactive); in assay [7], -0.238 (inactive). In addition, the z-score in [8] was -1.13 (inactive); in assay [9], -0.688. In addition, the composite z-score in assay [4] is -4.74 (inactive); in assay [10], 0.193.

For the compound `C=C(/C(=C/C[C@@H](OC(C)=O)c1ccc(OCCO)cc1)c1cnc2ccccc2c1)C(C)C`, the z-score in assay [1] is 1.22; in [2] it was -2.05 (inactive); in assay [3], -0.318 (inactive); in assay [5], -0.165 (inactive); in assay [6], -1.87 (inactive); in assay [7], 1.58 (inactive). Moreover, the z-score is 0.79 (inactive) in assay [8] and 1.05 in assay [9]. Moreover, the composite z-score is -7.29 (inactive) in assay [4] and 0.287 in [10].

`C=CCOC(=O)[C@@H]1[C@H]2C(=O)O[C@H](c3ccccc3)[C@H](c3ccccc3)N2[C@H](c2ccc(OCCOC(=O)[C@@H]3C[C@@H]4C(=O)N[C@@H](CCCCN(C)C)C(=O)N4[C@@H]3c3ccc(O)cc3)cc2)[C@@]12C(=O)Nc1ccc(I)cc12`: the z-score in [1] is 0.883; in assay [2] it was -0.955 (inactive); in assay [3] it was -0.078 (inactive); in assay [5] it was 0.531 (inactive); in assay [6] it was 1.65 (inactive); in assay [7], -0.821 (inactive). Also, the z-score is 0.0885 (inactive) in assay [8] and -0.153 in [9]. For the same compound, the values for the composite z-score in [4] and in [10] were -0.262 (inactive) and -0.157, respectively.

As to `CN(C)CCCNC(=O)[C@@]1(c2ccc([N+](=O)[O-])cc2)CC(=O)N(C2CCCCC2)[C@@H]1c1ccc(CO)cc1I`, the z-score was -6.5 in assay [1]; -11.7 (active) in [2]; -9.1 (active) in [3]; 0.0714 (inactive) in [5]; 0.344 (inactive) in [6]; 0.725 (inactive) in assay [7]. Besides, the z-score in [8] is -1.28 (inactive); in [9], -6.61. Moreover, the composite z-score in assay [4] was -1.19 (inactive); in assay [10], 0.125.

For `CCOC(=O)C1=CCC(c2ccc(C)cc2)N(S(=O)(=O)c2ccc(C)cc2)C1` (stereo not given), the z-score in assay [1] was 0.28; in assay [2], 1.94 (inactive); in [3] it was -0.714 (inactive); in assay [5], 0.173 (inactive); in assay [6], 1.03 (inactive); in assay [7], -0.764 (inactive). Moreover, the z-score in [8] was -0.56 (inactive); in [9] it was -1.63. For the same compound, the composite z-score in assay [4] was -0.526 (inactive); in assay [10] it was 0.128.

In the case of `COc1cc(CO)cc(I)c1O[C@H]1C=C(C(=O)NCCO)C[C@@H](N(CCN2CCOCC2)C(=O)C2CCOC2)[C@@H]1O` (stereo not given in full), the z-score in [1] is 1.66; in [2], -2.49 (inactive); in assay [3], 0.85 (inactive); in [5], 0.355 (inactive); in assay [6], 0.0222 (inactive); in assay [7], 2.68 (inactive). In addition, the z-score in assay [8] was 1.5 (inactive); in assay [9], 0.923. Moreover, the composite z-score in assay [4] was 0.938 (inactive); in assay [10] it was 0.02.

With `CC1CC/C=C\[C@H]2OC34C=CCN(c5ccc(Cl)cc5)C(=O)[C@H]3N(CCO)C(=O)[C@]4(C)C2C(=O)O1` (stereo not given in full), the z-score is -0.349 in assay [1]; -0.152 (inactive) in assay [2]; -1.13 (inactive) in assay [3]; 0.0962 (inactive) in assay [5]; -0.245 (inactive) in assay [6]; -0.135 (inactive) in assay [7]. The z-score in assay [8] was -0.672 (inactive); in assay [9], 0.102. Further, the results for the composite z-score in assay [4] and in [10] were -0.0582 (inactive) and -0.0785, respectively.

Consider `CCCC[C@@H]1C[C@H]1[C@@H](NC(=O)c1ccco1)c1ccc(C(=O)OC)cc1`, for which the z-score is -0.351 in assay [1]; 0.788 (inactive) in assay [2]; -0.184 (inactive) in assay [3]; 0.812 (inactive) in assay [5]; -0.716 (inactive) in assay [6]; -1.03 (inactive) in assay [7]. For the same compound, the z-score in assay [8] is -0.489 (inactive); in assay [9], -0.826. The composite z-score is -0.271 (inactive) in assay [4] and 0.104 in [10].

Regarding `C=CCN1C(=O)[C@]2(O[C@H](CCO)[C@@H]([Si](C)(C)c3ccc(OC)cc3)[C@@H]2C)c2cc(N3CCCCC3=O)ccc21`, the z-score is -3.6 in assay [1]; 1.22 (inactive) in assay [2]; -5.89 (inactive) in assay [3]; -0.577 (inactive) in assay [5]; 2.97 (inactive) in [6]; 0.575 (inactive) in assay [7]. The results for the z-score in assay [8] and in assay [9] were -0.648 (inactive) and -6.02, respectively. The composite z-score in assay [4] was -1.45 (inactive); in assay [10], -0.258.

For `COc1ccc(CCN2C(=O)[C@@]3(c4ccc([N+](=O)[O-])cc4)CC(=O)N(C4CCCCC4)[C@@H]3c3ccc(CO)cc32)cc1`, the z-score was -0.356 in assay [1]; 1.37 (inactive) in [2]; -0.672 (inactive) in assay [3]; 0.944 (inactive) in assay [5]; -0.582 (inactive) in [6]; -0.0051 (inactive) in assay [7]. Moreover, the results for the z-score in [8] and in [9] were -0.0209 (inactive) and -0.749, respectively. Moreover, the composite z-score in assay [4] is -25.9 (active); in assay [10], -0.167.

Consider `O=C1OCCC/C=C\[C@H]2OC34C=CCN(CCN5CCOCC5)C(=O)[C@H]3N(CCCO)C(=O)[C@@H]4C12` (stereo not given in full), for which the z-score in [1] is -0.0764; in assay [2], -0.314 (inactive); in assay [3] it was -0.146 (inactive); in assay [5], -0.525 (inactive); in [6] it was -1.22 (inactive); in [7], -0.0395 (inactive). In addition, the z-score in assay [8] is -0.125 (inactive); in [9], 0.125. The results for the composite z-score in assay [4] and in assay [10] were -0.053 (inactive) and 0.138, respectively.

With `COc1ccc(C(=O)Nc2ccc(CN3C(=O)[C@@]4(O[C@@H](CCn5cc([C@H](O)c6ccccc6)nn5)[C@H]([Si](C)(C)c5ccc(OC)cc5)[C@H]4C)c4ccccc43)cc2)cc1`, the z-score was -1.44 in assay [1]; -0.91 (inactive) in assay [2]; -3.18 (inactive) in assay [3]; 1.04 (inactive) in assay [5]; 1.57 (inactive) in [6]; 0.245 (inactive) in assay [7]. Further, the values for the z-score in assay [8] and in assay [9] were 0.195 (inactive) and -3.11, respectively. For the same compound, the composite z-score in assay [4] is -0.441 (inactive); in assay [10], -0.16.

Regarding `CN1C(=O)C2C=CC(C(O)C3CCCCC3)N(Nc3ccc([N+](=O)[O-])cc3[N+](=O)[O-])C2C1=O` (stereo not given), the z-score was -0.248 in [1]; 0.819 (inactive) in [2]; -0.778 (inactive) in [3]; -0.159 (inactive) in assay [5]; -0.0006 (inactive) in [6]; -0.719 (inactive) in assay [7]. Moreover, the z-score in assay [8] is -0.556 (inactive); in assay [9], -0.373. Moreover, the composite z-score in assay [4] is -0.877 (inactive); in assay [10] it was 0.618.
